Laboratory results: PubChem BioAssay
Potency and affinity values are given separately. Inconclusive results are not listed. Activity calls are given as the source filed them. Unless noted, how the calls were made is not given here.

Assays:
[1] = viability loss in HepG2 hepatoma cells – cell-based, cherry-picks, set 2, cytotoxicity control, dose response (AID 687002;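 active means a dose-response fit showing signal loss, with half-maximal concentration no higher than twice the top tested dose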)
[2] = viability loss in HeLa cells – cell-based, ATP luminescence, cherry-pick samples, cytotoxicity control, dose response (AID 687004;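 active means a fitted half-maximal concentration no higher than twice the top valid tested dose, with signal falling as cells die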;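 further: 0% = neutral control median and -100% = staurosporine 10 µM control median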)
[3] = PAX8 transcriptional activity inhibition in RMG-I – RMG-I cells, luciferase, cherry-pick, dose response (AID 687027;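 active means every replicate test run called active, with the signal dropping as expected and potency within twice the top valid dose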)
[4] = RMG-1 ovarian cancer cell viability loss – cherry-pick, dose response (AID 687029;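 active means signal drop whose fitted half-maximal concentration is at most twice the top valid dose, in every test run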;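 further: cells exposed to compound for 96 hours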)
[5] = IOSE-T80 viability loss, PAX8-independent line – cell-based, cherry-pick, selectivity assay for PAX8 inhibitor project, dose response (AID 687032;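 active means fitted half-maximal concentration for viability loss no higher than twice the top valid dose, in every repeat run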;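 further: cells exposed to compound for 96 h before reading; 0% = neutral control wells and -100% = 2 µM mitoxantrone kill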)
[6] = CMV-driven luciferase expression suppression in HEK293 – cell-based, luminescence, dry powder, counter-screen for Pax8 inhibitor project, dose response (AID 743020;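 active means signal-lowering compounds whose fitted half-maximal concentration is at or below twice the top tested dose in every run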;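 further: HEK293 cells stably expressing the CMV luciferase reporter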)
[7] = general cell-killing toxicity readout – plate reader, dry powder samples, cytotoxicity control for PAX8 inhibitor project, dose response (AID 743021)
[8] = IGROV1 cell killing – plate reader, dry powder samples, PAX8 inhibitor project, dose response (AID 743043);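 further: more negative means fewer viable cells or more cytotoxicity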
[9] = OVCAR-3 cell viability loss – plate reader, dry powder samples, PAX8 inhibitor project, dose response (AID 743044); details: max activity: at 35 µM, active compounds read low unless noted
[10] = toxicity toward immortalized ovarian surface epithelium – cell-based, plate reader, dry powder samples, cytotoxicity control for PAX8 inhibitor project, dose response (AID 743045);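 further: 0% = neutral control median and -100% = positive control median; more negative values mean more cell killing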
[11] = OVCAR8 cell viability loss – plate reader, dry powder samples, PAX8 project, dose response (AID 743197)
[12] = A2780 cell killing – plate reader, dry powder samples, cytotoxicity control, dose response (AID 743046);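 further: 0% = neutral control wells and -100% = cytotoxic reference compound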

CCOc1ccc(CNC(=S)NCc2ccc(OCC)cc2)cc1
inactive: outcome [1] | outcome [2]

Cn1cc(/C=C(\C(=O)O)C(C(=O)O)=C2CCCCC2)c2ccccc21
inactive: outcome [3] | outcome [4] | outcome [5] | outcome [6] | outcome [7]

CC(C)CC1(C)N=C(c2ccccc2)C(=S)N1 (stereo not given)
inactive: outcome [1] | outcome [2]

COC(=O)C1=C(C)N(Cc2ccc(Cl)cc2)C(=S)NC1c1cccc(F)c1 (stereo not given)
inactive: outcome [1] | outcome [2]

CCCCNC(=O)/C(=C/c1ccccc1)NC(C)=O
inactive: outcome [3] | outcome [4] | outcome [5] | outcome [6] | outcome [7]

COC(=O)C1=C(C)N(Cc2ccc(F)cc2)C(=S)NC1c1ccccc1 (stereo not given)
inactive: outcome [1] | outcome [2]

Cc1ccccc1Cn1cnc2ccccc2c1=O
inactive: outcome [3] | outcome [4] | outcome [5] | outcome [6] | outcome [7]

O=C(NC(=S)Nc1ccc(Br)cc1)C1CCC1
inactive: outcome [1] | outcome [2]

CC1CCCC(NC(=O)COC(=O)c2ccccc2Sc2ccccc2C#N)C1C (stereo not given)
inactive: outcome [3] | outcome [4] | outcome [5] | outcome [6] | outcome [7]

O=C(CCCC(=O)OCC(Cl)=C(Cl)Cl)Nc1ccc(F)cc1
inactive: outcome [3] | outcome [4] | outcome [5] | outcome [6] | outcome [7]

CCOc1ccc2c(CC)cc(=O)oc2c1OCC
inactive: outcome [3] | outcome [4] | outcome [5] | outcome [6] | outcome [7]

c1ccc(COc2ccc(OCCN3CCCCC3)cc2)cc1
inactive: outcome [3] | outcome [4] | outcome [5] | outcome [6] | outcome [7]

C[C@@H]1CN([C@H](C)CO)C(=O)c2cc(C3=CCCCC3)cnc2O[C@H]1CN(C)C(=O)Cc1cccnc1
inactive: outcome [1] | outcome [2]

Cc1ccc(NC(=S)N(CCCN2CCOCC2)Cc2ccccn2)cc1
inactive: outcome [3] | outcome [4] | outcome [5] | outcome [6]

O=C(O)CCCNC(=O)C(c1ccccc1)c1ccccc1
inactive: outcome [3] | outcome [4] | outcome [5] | outcome [6] | outcome [7]

COC(=O)C1=C(C)N(Cc2ccccc2)C(=S)NC1c1cccc(OC)c1 (stereo not given)
inactive: outcome [1] | outcome [2]

COc1ccc(CN2C(=O)C(CC(=O)NCCCCc3ccccc3)CC(C(=O)N3CCOCC3)=C2C)cc1 (stereo not given)
inactive: outcome [3] | outcome [4] | outcome [5] | outcome [6] | outcome [7]

COc1ccc(CNC(=S)NCc2ccc(OC(C)C)cc2)cc1
inactive: outcome [1] | outcome [2]

N/C(=N\OS(=O)(=O)c1cccc([N+](=O)[O-])c1)c1ccncc1
inactive: outcome [3] | outcome [4] | outcome [5] | outcome [6] | outcome [7]

O=C1/C(=C\c2ccco2)SC(=S)N1c1ccc(O)cc1
inactive: outcome [3] | outcome [4] | outcome [5] | outcome [6] | outcome [7]

CCCCCCCCC(=O)NCCOc1ccccc1
inactive: outcome [3] | outcome [4] | outcome [5] | outcome [6] | outcome [7]

O=[N+]([O-])c1cccnc1S(=O)(=O)c1ccccc1
inactive: activity change, negative = inhibition [3] -21.1% [at 8 µM]

O=C(CSc1ncccc1-c1nc2ccccc2[nH]1)N1CCc2ccccc21
inactive: outcome [3]

O=C(C1CCOCC1)N1CC[C@@H]2[C@@H](CO)Nc3ccc(Br)cc3[C@@H]21
inactive: outcome [1] | outcome [2]

COCCNC(=O)C/C(C)=N/NC(=O)C(=O)NC1CCCCC1
inactive: outcome [3] | outcome [4] | outcome [5] | outcome [6] | outcome [7]

CCC(=O)N(C)C[C@@H]1Oc2cc(C#CC(C)(C)O)ccc2S(=O)(=O)N([C@@H](C)CO)C[C@H]1C
inactive: outcome [1] | outcome [2]

COc1ccc(C2Nc3ccccc3C(=O)N2c2ccc(F)cc2)cc1CSc1ccccn1 (stereo not given)
inactive: outcome [3] | outcome [4]

COc1cccc(C(=O)NC(=S)Nc2ccccc2N2CCOCC2)c1
inactive: outcome [1] | outcome [2]

Cc1ccccc1NC(=S)NC(=O)CCc1ccccc1
inactive: outcome [1] | outcome [2]

Cc1ccc(NC(=O)NC(=O)COc2ccc(Cl)cc2Cl)c(C)c1
inactive: outcome [3] | outcome [4] | outcome [5] | outcome [6] | outcome [7]

COCC(=O)Nc1ccc2c(c1)C(=O)N(C)C[C@H](OC)[C@@H](C)CN(C(=O)c1ccccc1)[C@@H](C)CO2
inactive: outcome [1] | outcome [2]

CN(CC(=O)Nc1cccc(F)c1)C(=O)CCCc1cccs1
inactive: outcome [3] | outcome [4] | outcome [5] | outcome [6] | outcome [7]

CCOc1ccc2ccccc2c1/C=N\NC(=O)OC
inactive: outcome [3] | outcome [4]

O=C(c1ccc2c(c1)OCO2)N1CCN(c2ccc(C(F)(F)F)cn2)CC1
inactive: outcome [3] | outcome [4] | outcome [5] | outcome [6] | outcome [7]

Cc1ccc(NC(=O)C2CC(=O)N/C(=N/N=C/c3ccco3)S2)cc1C (stereo not given)
inactive: outcome [3] | outcome [4] | outcome [5] | outcome [6] | outcome [7]

COc1ccccc1C#Cc1ccc2c(c1)O[C@H](CN(C)C(C)=O)[C@H](C)CN([C@@H](C)CO)S2(=O)=O
inactive: outcome [1] | outcome [2]

Cn1c(SCC(=O)c2ccccc2)nnc1-c1ccccn1
inactive: outcome [3]

CCCCNC(=S)N/N=C/c1ccc(C#N)cc1
inactive: outcome [1] | outcome [2]

O=C(NC1CCCC1)N1CCCCN2[C@@H](CO)[C@@H](c3ccc(/C=C/c4ccccc4)cc3)[C@@H]2C1
inactive: outcome [3] | outcome [4] | outcome [5] | outcome [6] | outcome [7] | outcome [8] | max activity [9] 28.4% [at 2.1 µM, active compounds read low] | outcome [10] | outcome [11]

CO[C@@H]1CN(C)C(=O)c2cc(NC(=O)c3ccccc3F)ccc2OC[C@@H](C)N(CC2CC2)C[C@@H]1C
inactive: outcome [3] | outcome [4] | outcome [5] | outcome [6] | outcome [7] | outcome [8] | max activity [9] 9.58% [at 0.5 µM, active compounds read low] | outcome [10] | outcome [12] | outcome [11]

C[C@@H]1CN([C@@H](C)CO)C(=O)c2cccc(NS(=O)(=O)c3ccc(F)cc3)c2O[C@H]1CN(C)Cc1ccc(-c2ccccc2)cc1
inactive: outcome [3] | outcome [4] | outcome [5] | outcome [6] | outcome [7] | outcome [8] | max activity [9] 17.5% | outcome [10] | outcome [12] | outcome [11]
